In the supplement of paper PMC11732987, “Enantioselective OTUD7B fragment discovery through chemoproteomics screening and high-throughput optimisation” (Communications Chemistry, 2025):

Legend:
Test in all cases: log2 ratio of Biotin-Ahx-Ub-VS probe labelling (fragment/DMSO); higher = less target engagement (more negative = stronger competition), active = hit call of the paper (q ≤ 0.05, log2 ratio ≤ -1)
Details in all cases: compound concentration: 200 uM; treatment time: 3 h
USP34 = USP34 (UniProt Q70CQ2)
Outline: (§1)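 Average log2 ratios of fragment over vehicle were obtained by unpaired t-test from global-median-normalised Spectronaut label-free quantities. Proteins with ≥2 unique peptides were included. HEK293T lysate (495 µg per sample) was treated in triplicate with fragment at 200 µM or vehicle for 3 h, then with Biotin-Ahx-Ub-VS at 0.5 µM final for 1 h, and labelled DUBs were NeutrAvidin-enriched and run by diaPASEF LC-MS/MS.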

USP36 = target: T1, USP36 (UniProt Q9P275)
T1 sequence (whole entry): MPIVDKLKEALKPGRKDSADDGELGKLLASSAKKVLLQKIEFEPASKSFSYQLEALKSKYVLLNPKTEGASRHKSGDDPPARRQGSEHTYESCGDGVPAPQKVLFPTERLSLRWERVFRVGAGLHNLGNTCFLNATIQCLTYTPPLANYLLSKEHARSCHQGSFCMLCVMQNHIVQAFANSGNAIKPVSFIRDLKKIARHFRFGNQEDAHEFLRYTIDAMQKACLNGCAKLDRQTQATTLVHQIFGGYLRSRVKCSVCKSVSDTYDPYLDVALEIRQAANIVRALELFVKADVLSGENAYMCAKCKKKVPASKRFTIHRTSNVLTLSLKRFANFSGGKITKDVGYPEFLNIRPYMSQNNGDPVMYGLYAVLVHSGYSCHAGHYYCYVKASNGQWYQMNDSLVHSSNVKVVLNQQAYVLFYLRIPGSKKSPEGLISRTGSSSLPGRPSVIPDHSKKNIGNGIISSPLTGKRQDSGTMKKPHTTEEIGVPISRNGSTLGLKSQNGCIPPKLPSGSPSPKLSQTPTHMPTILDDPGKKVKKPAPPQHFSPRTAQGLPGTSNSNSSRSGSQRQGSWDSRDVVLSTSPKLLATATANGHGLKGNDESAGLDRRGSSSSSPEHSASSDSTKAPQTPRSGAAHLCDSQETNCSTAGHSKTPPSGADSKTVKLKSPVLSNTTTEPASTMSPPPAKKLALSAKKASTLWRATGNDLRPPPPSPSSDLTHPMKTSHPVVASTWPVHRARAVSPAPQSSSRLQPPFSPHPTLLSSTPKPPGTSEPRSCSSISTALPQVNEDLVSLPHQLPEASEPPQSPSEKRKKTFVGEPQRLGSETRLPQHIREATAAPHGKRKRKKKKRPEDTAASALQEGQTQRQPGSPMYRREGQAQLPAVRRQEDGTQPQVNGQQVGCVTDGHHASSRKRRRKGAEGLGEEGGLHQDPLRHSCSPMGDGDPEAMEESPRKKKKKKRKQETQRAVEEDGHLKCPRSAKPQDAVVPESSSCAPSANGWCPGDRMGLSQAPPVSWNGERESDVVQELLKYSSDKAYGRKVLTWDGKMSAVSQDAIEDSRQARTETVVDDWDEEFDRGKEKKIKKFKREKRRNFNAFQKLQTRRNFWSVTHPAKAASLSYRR
Outline: as §1

USP38 = target: T2, USP38 (UniProt Q8NB14)
T2 sequence (whole entry): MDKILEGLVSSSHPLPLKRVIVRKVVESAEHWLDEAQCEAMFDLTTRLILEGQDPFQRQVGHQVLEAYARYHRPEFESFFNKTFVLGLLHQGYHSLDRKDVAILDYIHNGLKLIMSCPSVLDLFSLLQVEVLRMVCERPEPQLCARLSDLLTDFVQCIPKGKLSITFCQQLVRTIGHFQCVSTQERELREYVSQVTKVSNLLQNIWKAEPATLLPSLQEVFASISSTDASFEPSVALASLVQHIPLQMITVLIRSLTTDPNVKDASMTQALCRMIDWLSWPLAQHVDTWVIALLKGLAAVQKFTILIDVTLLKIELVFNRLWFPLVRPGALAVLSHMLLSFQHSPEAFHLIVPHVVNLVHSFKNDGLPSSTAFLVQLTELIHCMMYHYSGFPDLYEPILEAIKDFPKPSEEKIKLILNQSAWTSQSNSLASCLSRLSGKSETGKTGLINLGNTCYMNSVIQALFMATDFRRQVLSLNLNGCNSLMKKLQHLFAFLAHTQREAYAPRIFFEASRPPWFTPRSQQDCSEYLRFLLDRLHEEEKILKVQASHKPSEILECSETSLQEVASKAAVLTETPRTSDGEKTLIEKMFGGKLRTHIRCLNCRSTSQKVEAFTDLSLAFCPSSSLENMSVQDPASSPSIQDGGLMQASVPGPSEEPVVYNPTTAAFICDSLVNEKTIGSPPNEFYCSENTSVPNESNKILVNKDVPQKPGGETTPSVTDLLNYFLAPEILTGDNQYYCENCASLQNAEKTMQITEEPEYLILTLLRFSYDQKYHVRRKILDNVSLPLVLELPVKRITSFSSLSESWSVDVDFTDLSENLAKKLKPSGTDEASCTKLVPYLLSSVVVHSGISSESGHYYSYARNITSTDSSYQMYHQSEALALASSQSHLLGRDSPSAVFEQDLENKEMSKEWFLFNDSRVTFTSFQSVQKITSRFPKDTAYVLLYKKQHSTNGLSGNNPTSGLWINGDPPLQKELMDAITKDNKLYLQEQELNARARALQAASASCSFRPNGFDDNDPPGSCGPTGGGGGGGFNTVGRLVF
Outline: as §1

USP39 = target: T3, USP39 (UniProt Q53GS9)
T3 sequence (whole entry): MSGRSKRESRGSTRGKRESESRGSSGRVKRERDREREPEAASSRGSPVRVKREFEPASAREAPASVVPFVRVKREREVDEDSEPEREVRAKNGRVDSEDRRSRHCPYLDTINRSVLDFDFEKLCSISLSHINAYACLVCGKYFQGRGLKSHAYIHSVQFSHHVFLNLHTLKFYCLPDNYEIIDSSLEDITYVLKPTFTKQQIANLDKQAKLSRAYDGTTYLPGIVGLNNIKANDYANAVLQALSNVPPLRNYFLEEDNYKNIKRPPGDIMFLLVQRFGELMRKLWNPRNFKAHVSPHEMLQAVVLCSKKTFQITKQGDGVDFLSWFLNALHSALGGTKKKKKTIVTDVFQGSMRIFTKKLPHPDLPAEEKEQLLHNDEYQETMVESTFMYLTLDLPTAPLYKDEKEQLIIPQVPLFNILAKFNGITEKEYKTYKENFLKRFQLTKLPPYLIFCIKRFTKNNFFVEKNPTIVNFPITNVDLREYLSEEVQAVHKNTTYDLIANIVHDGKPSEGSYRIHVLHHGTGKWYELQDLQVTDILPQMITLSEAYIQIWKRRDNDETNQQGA
Outline: as §1

USP4 = target: T4, USP4 (UniProt Q13107)
T4 sequence (whole entry): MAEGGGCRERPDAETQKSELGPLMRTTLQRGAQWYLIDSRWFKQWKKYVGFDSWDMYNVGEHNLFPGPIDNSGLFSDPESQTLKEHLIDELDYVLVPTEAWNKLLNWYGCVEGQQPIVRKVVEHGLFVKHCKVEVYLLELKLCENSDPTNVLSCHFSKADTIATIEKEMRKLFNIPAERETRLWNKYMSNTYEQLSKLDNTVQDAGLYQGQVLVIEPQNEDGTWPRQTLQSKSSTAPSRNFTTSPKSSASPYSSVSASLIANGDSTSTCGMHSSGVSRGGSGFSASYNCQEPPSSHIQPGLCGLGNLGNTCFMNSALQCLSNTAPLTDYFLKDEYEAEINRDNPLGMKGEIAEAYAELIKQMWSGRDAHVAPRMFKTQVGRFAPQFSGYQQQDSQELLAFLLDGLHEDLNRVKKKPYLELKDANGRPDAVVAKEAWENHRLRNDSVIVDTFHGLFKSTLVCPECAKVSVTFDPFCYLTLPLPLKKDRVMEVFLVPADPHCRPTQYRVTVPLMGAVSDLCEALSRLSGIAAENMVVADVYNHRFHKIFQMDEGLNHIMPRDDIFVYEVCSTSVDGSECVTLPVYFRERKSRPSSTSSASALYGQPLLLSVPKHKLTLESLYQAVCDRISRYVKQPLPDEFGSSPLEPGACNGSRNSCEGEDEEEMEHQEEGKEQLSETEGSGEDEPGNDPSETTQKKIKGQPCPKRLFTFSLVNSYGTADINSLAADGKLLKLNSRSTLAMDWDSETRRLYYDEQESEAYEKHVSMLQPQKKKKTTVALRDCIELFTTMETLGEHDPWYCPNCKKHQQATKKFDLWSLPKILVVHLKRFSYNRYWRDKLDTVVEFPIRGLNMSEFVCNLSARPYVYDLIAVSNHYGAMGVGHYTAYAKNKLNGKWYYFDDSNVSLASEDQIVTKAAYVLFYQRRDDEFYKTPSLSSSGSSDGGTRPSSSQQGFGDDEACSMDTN
Outline: as §1

Measured: log2 ratio of Biotin-Ahx-Ub-VS probe labelling

Chain of USP34 (Q70CQ2 whole entry, the tested form may be a part): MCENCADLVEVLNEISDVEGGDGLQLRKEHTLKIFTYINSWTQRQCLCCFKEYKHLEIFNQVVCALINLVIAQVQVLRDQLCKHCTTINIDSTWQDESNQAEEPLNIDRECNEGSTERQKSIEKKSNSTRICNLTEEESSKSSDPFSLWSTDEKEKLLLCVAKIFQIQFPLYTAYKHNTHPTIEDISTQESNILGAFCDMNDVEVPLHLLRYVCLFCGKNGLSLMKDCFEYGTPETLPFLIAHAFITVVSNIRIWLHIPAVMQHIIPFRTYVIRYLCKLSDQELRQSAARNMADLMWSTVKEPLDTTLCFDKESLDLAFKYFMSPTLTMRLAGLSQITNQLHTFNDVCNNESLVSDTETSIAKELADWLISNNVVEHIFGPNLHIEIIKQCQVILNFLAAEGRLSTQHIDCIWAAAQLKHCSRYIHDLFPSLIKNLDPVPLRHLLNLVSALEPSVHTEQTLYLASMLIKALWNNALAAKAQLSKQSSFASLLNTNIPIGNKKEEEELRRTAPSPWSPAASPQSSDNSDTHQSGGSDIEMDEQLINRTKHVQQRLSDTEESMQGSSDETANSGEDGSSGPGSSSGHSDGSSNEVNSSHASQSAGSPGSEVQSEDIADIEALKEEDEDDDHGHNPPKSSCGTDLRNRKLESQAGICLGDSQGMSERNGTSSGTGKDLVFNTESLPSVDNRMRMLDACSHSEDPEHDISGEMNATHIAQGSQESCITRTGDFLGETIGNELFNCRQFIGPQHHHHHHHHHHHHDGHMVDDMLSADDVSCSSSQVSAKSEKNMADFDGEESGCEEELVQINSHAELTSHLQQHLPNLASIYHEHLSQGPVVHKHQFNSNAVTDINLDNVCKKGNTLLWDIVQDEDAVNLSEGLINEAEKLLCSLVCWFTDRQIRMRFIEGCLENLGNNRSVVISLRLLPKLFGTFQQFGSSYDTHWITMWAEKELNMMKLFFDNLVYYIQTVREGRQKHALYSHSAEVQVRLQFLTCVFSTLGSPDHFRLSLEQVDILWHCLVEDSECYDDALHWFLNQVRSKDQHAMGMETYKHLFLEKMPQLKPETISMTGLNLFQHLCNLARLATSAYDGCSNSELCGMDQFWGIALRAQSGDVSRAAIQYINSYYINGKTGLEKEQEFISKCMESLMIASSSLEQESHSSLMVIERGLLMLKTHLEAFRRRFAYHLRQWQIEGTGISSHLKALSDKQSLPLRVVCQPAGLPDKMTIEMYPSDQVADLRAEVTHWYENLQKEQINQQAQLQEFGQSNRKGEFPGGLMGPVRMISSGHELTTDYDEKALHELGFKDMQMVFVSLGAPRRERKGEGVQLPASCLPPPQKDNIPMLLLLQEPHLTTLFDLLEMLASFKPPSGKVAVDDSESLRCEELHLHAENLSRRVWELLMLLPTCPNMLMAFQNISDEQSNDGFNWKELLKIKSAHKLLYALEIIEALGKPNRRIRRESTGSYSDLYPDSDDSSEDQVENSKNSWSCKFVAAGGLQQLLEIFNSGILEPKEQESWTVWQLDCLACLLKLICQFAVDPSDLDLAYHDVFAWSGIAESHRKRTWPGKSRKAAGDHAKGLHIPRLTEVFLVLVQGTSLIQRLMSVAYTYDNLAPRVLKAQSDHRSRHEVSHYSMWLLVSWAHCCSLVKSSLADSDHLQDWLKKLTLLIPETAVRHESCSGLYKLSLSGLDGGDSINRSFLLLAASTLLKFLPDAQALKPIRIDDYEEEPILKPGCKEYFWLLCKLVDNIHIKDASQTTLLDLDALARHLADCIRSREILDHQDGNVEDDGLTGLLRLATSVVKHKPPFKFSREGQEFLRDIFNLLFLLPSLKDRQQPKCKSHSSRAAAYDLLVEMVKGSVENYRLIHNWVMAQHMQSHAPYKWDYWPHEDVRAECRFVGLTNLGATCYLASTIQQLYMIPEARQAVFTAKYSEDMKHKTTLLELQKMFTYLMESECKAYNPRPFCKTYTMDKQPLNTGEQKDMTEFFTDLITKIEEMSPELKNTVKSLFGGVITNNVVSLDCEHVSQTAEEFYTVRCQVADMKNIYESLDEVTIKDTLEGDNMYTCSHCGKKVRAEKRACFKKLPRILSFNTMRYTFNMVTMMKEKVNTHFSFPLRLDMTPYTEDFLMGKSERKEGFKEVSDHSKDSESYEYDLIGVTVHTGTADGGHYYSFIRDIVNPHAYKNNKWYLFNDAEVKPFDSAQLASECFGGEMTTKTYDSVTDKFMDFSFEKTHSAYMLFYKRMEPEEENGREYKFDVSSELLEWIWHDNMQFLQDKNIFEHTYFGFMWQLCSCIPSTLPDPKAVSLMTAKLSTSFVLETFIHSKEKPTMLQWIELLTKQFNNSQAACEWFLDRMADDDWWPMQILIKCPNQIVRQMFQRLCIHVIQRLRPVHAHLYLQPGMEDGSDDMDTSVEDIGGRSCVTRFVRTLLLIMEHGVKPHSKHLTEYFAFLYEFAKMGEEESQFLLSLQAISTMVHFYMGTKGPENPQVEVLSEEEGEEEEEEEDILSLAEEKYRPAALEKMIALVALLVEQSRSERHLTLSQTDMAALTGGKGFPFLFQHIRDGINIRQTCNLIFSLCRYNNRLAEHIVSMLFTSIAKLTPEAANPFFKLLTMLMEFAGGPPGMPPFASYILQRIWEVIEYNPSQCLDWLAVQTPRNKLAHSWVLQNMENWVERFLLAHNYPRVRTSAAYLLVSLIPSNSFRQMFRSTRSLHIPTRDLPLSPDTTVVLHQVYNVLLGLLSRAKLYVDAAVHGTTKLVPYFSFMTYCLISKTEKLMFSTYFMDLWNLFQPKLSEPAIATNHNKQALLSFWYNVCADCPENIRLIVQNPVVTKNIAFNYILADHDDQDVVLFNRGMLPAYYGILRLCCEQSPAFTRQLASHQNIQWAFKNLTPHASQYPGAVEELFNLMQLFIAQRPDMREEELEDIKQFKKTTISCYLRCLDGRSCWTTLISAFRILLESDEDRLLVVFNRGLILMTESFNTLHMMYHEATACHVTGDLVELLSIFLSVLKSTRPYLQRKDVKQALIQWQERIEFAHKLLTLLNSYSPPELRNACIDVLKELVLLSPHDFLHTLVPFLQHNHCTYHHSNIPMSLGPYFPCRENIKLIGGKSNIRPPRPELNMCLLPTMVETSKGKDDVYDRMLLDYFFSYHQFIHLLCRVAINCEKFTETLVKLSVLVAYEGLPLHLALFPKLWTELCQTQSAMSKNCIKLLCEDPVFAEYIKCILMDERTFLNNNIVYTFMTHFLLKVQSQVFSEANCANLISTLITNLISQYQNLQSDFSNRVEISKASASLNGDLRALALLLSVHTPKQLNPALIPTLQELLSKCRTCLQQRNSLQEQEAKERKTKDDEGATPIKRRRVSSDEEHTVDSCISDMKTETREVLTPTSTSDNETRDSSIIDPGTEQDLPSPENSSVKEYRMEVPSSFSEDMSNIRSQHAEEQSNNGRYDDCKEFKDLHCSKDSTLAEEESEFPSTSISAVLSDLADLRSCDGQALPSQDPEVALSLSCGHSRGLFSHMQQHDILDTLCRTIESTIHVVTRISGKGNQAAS

COCC1C=CCCN1C(=O)CCl (stereo not given)
inactive: USP34 -0.0902 | USP36 -0.00282 | USP38 -0.157 | USP39 -0.196 | USP4 -0.211
